Bioassay records deposited in PubChem by National Center for Advancing Translational Sciences (NCATS).
LDHA inh = inhibitors of human lactate dehydrogenase A | hit rate 0.15% among 480,000 | activity change, % (values are at about 110 or 230 µM) | purified LDHA, NADH/diaphorase-resazurin fluorescence; active compounds read low | P00338; in the data active means activity change below about -30%;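 further: plate controls were DMSO wells for no effect and wells without enzyme for full effect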
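Human LDH5 at 2 nM final in Tris HCl pH 7.4 with 0.06 mM NADH and 0.2 mM pyruvate, reacted 5 minutes at room temperature. Remaining NADH coupled via diaphorase/resazurin; resorufin fluorescence read at 0 and 20 minutes, normalized to enzyme-free and DMSO wells.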
TRHR enhancer = allosteric enhancers of human TRH receptor; TRHR cells, fluo-8 calcium fluorescence, EC20 TRH enhancement; enhancement, % at 2 µM; hit rate 0.66% among 360,000; AID 493056; in the data active means enhancement above about 30%; further: 0% is about no effect
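Enhancer read-out: after compound pinning and an initial kinetic agonist-mode read, an EC20 of TRH (10 nM final) was injected and fluo-8 calcium signal (Ex 480/Em 530) followed at 1 s/cycle for 100 cycles in TRHR-expressing cells.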
D1 PAM = enhances dopamine response at the human D1 receptor; P21728; HEK293 TREx D1 cells, calcium flux, dopamine EC20 potentiation; potentiation, % at 10 µM; hit rate 0.036% among 360,000; AID 504651; in the data active means potentiation above about 30%; further: 0% is about no effect
Target sequence (P21728 whole entry, looked up): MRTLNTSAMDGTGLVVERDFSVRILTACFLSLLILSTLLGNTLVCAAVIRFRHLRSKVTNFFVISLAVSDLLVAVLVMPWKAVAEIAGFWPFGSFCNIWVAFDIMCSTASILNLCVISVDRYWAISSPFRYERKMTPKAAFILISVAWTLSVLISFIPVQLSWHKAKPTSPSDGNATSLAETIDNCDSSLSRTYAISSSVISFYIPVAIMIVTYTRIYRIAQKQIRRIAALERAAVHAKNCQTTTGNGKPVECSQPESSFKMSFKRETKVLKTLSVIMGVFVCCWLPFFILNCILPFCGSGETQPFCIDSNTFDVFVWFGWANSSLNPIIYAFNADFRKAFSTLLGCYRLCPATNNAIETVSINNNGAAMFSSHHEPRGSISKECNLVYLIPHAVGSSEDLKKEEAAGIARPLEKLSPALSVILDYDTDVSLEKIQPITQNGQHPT
TRHR agonist = activates the human TRH receptor; activation, % at 2 µM; P34981; hit rate 0.18% among 360,000; TRHR cells, calcium flux fluo-8, FDSS agonist mode; further: 0% is about no effect
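Fluo-8-loaded TRHR cells; 10 s baseline, compound added, kinetic Ca2+ fluorescence read 1/s, agonist mode.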
D1 ag = activates the human D1 dopamine receptor. P21728. HEK293 T-REx D1 cells, calcium flux, agonist mode. activation, % at 2 µM. hit rate 1% among 360,000. AID 504660; further: 0% is about no effect
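Tetracycline-induced HEK293 TREx D1 cells, force-coupled to calcium signalling, were dye-loaded with a no-wash calcium kit. Compound was pin-added after a 10 s baseline. Fluorescence was read kinetically at 1 cycle/s for 180 s, with calcium rises flagged as agonism.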
D1 antag = human D1 dopamine receptor antagonism; P21728; HEK293 TREx D1 cells, calcium flux, dopamine EC80; active compounds read low; hit rate 3.2% among 360,000; activity change, negative = inhibition, % at 10 µM; in the data active means activity change below about -30%; further: on the % scale 0 is the no-effect control and ±100 the full control effect
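HEK293 T-REx cells expressing inducible, force-coupled D1 receptor; no-wash Ca dye, 30–90 min RT. Cmpd → 180 s read at 1 Hz → EC80 DA → 180 s read.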
Active calls of the source: *; · = not tested or not shown; ! = repeats disagree. An excerpt weighted towards active compounds, which were near 3.6% of everything screened. Unless noted, no stated cut-off is given here; in the data, active means activation above about 30%; inactive means the rest.

SMILES	LDHA inh	TRHR enhancer	D1 PAM	TRHR agonist	D1 ag	D1 antag
OCCN1CCN(Cc2cccc(Oc3ccc(Cl)cc3)c2)CC1	4.2	-7.1	-0.8	0.4	8.3	-6.1
CCOc1cc(-c2cc(-c3ccc(N)cc3)nc(N)c2C#N)ccc1O	-4.5	8.1	0.0	-1.0	0.0	0.0
CC1CCCC(NC(=O)c2ccc(CNc3c(N4CCCC4)c(=O)c3=O)cc2)C1C (stereo not given)	-1.6	16.9	-10.2	0.0	1.2	-32.1*
COC(=O)c1nc2ccc(C)cn2c1F	-1.7	-4.2	-3.5	0.3	0.3	-58.1*
O=C(O)CCNC(=O)c1cc(-c2ccccc2)nc2ccccc12	-9.1	·	·	·	·	·
CC(NC(=O)COC(=O)Cc1n[nH]c(=O)c2ccccc12)c1ccccc1 (stereo not given)	1.9	·	·	·	·	·
O=C(Cc1c[nH]c2ccccc12)N1CCN(S(=O)(=O)c2ccc(Cl)cc2)CC1	-1.7	-9.2	-2.6	-0.4	3.7	-36.2*
CN(Cc1ccc(F)cc1)S(=O)(=O)c1nnc(NC(=O)c2ccccc2Br)s1	-5.5	-1.1	-7.5	-0.2	10.8	-44.9*!
CC(C)Cc1ccc(C(C)NC(=O)c2ccc(CS(C)(=O)=O)cc2)cc1 (stereo not given)	2.0	·	·	·	·	·
CC(C)(C)NC(=O)C(c1ccccn1)N(C(=O)c1ccc2c(c1)OCCO2)C1CCCC1 (stereo not given)	5.6	5.3	-1.2	-0.1	0.2	-39.0*
Nc1c(C(=O)c2ccc(Cl)cc2)sc2nsc(SCCN3CCOCC3)c12	-4.2	-4.8	-1.1	27.5	102.6*	-25.5
CCOC(=O)c1sc(NC(=O)CCN2C(=O)c3cccc([N+](=O)[O-])c3C2=O)c(C(=O)OCC)c1C	2.1	-3.5	1.8	0.1	1.5	-32.7*
O=c1c2ccccc2sn1-c1ccc(F)cc1	-31.0*	19.2	-5.8	10.2	64.9*	-43.9*
O=C(C1=C[C@@H](c2ccccc2)C[C@@H](OCCCCO)O1)N1CCOCC1	-3.1	2.5	-2.5	-0.4	-4.8	-37.4*
Cc1ccc(-n2c(=O)c3c4c(sc3n(Cc3ccccc3C)c2=O)CCC4)cc1C	-6.1	2.6	1.4	0.3	1.3	-72.0*
Cc1c(O)ccc2c(COC(=O)c3nn(C(C)C)c(=O)c4ccccc34)cc(=O)oc12	4.6	·	·	·	·	·
CC(=O)c1cccc(OCC(O)CNCC2COc3ccccc3O2)c1 (stereo not given)	-20.5	12.0	-12.7	-1.6	45.0*	-47.6*
Cc1cc(Br)ccc1SCC(=O)OCC(=O)N1CCN(C(=O)c2ccco2)CC1	-7.8	-2.2	-3.9	-0.4	34.1*	-1.2
CCOc1ccc(S(=O)(=O)n2nc(C)cc2C)c2ccccc12	9.2	35.1*	2.8	-1.5	5.5	16.7
COc1ccccc1OCCSc1nc(N)cc(N)n1	-11.0	2.6	-9.4	0.0	0.0	-84.4*
COc1ccc(C(=O)c2sc3nc(-c4ccc(C)cc4)cc(C(F)(F)F)c3c2N)cc1	-3.0	-5.0	-4.8	7.3	90.1*	-4.3
CCCc1[nH]n(-c2ccc([N+](=O)[O-])cc2)c(=O)c1C=NCCc1c[nH]c2ccccc12	-14.2	8.2	-2.1	-0.7	4.0	-16.5
Cc1ccc(-n2ncc3c(NCCc4ccccc4)ncnc32)cc1C	1.9	3.4	-4.1	1.4	6.0	-58.9*
O=C(/C=C/c1cccc2ccccc12)N(Cc1cccs1)C1CC1	-2.5	·	·	·	·	·
CCOC(=O)Cn1cc(/C=C(\C#N)C(=O)N2CCOCC2)c2ccccc21	-0.7	0.1	3.1	-0.4	0.4	-12.3
CC(C)Oc1ccc(CNC(=O)c2ccc3nc(Cc4ccccc4)oc3c2)cc1	-6.8	0.8	-1.2	1.0	33.3*	-1.0
O=C(CNC(=O)c1ccccc1)NCC(=O)OCC(=O)c1ccc(F)cc1	-7.2	5.5	6.2	0.2	1.8	2.6
CC(C)(C)OC(=O)N1CCC(c2c(C(=O)NCc3ccc(F)cc3)cnn2-c2ccc(F)cc2)CC1	-0.2	10.4	4.1	0.5	0.9	3.1
Cc1ccc(S(=O)(=O)c2nc(NCCN(C)C)sc2Cl)cc1	-2.6	-2.2	-7.8	0.3	5.5	-37.1*
